CendR NRP1 mod: modulators of CendR peptide binding to NRP-1, primary screen, biochemical, fluorescence polarization, uHTS | Neuropilin-1 (Homo sapiens), O14786 | FAM-RPARPAR peptide binding to NRP-1 | inhibition, % at 25 µM | 0.85% of 360,000 active | AID 602438, 2012;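 active = inhibition or corrected inhibition above about 18%, plus a signal ratio from 0.5 to 1.5, limit read from the data, passing the limit was not always enough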
CR mimetic SO: reduction of superoxide in aged yeast, primary screen, HTS; S. cerevisiae aged cells, superoxide DHE fluorescence; hits give low values; superoxide response (% of plate mean), % at 10 µM; 0.18% of 330,000 active;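 active = superoxide response under a set limit, about three screen SD below normal, cut at about 65% in these data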;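 note: yeast aged for seven days with compound at 30 °C before DHE staining; 100% = average MFI of all compound-treated wells on the plate with controls excluded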
A3G deaminase: APOBEC3G DNA deaminase inhibitors, primary screen, biochemical, fluorescence, single-stranded DNA substrate, uHTS. AID 493012, 2011. recombinant A3G, ssDNA deamination FAM/TAMRA fluorescence. inhibition, % at 20 µM. DNA dC->dU-editing enzyme APOBEC-3G (Homo sapiens), Q9HC16. 0.28% of 330,000 active;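 active = inhibition of at least 40% at 20 µM, with no more than 30% in the related APOBEC3A deaminase screen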;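 note: plate controls were DMSO wells with A3G for no effect and wells lacking A3G enzyme for full effect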
Target sequence (Q9HC16 whole entry, looked up): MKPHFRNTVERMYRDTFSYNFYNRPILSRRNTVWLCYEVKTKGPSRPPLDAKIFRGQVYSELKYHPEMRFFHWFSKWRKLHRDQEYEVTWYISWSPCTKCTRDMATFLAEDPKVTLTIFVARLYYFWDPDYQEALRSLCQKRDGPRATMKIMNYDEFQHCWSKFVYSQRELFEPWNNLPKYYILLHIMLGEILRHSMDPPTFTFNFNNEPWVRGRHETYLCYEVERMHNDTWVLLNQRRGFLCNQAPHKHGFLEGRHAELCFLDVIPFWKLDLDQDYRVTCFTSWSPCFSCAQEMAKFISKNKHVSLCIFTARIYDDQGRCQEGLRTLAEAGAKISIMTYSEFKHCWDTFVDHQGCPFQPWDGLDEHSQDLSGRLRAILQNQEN
ALR inh: inhibitors of human ALR sulfhydryl oxidase, primary screen, biochemical, H2O2 detection, HRP-luminol luminescence, single point | FAD-linked sulfhydryl oxidase ALR (Homo sapiens), P55789 | purified ALR, DTT oxidation | inhibition, % (test concentration not listed) | 3.8% of 290,000 active | AID 485317, 2010;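 active = mean replicate inhibition above about 79%, with every replicate also reaching it, limit read from the data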
Target sequence (P55789 whole entry, looked up): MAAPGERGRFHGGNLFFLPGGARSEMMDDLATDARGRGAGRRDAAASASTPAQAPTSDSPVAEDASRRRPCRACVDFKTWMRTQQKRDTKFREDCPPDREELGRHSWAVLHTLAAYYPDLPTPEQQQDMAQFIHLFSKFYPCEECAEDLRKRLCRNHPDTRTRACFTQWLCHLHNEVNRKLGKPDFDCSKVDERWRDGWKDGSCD
PfM18AAP inh: PfM18AAP inhibitors, malaria aminopeptidase, primary screen, biochemical, QFRET, recombinant enzyme; 1.2% of 290,000 active; M18 aspartyl aminopeptidase (Plasmodium falciparum 3D7); inhibition, % at 7.35 µM; H-Glu-NHMec fluorogenic cleavage;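 active = inhibition above the campaign mean inhibition over all tested compounds plus 3 SD, cut at about 28% in these data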;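 note: 0% = plate median of test compound wells and 100% = 2 mM ZnCl2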
APOBEC3A inh: APOBEC3A ssDNA deaminase inhibitors, primary screen, selectivity assay for APOBEC3G inhibitor project, biochemical, FAM/TAMRA oligo cleavage fluorescence | DNA dC->dU-editing enzyme APOBEC-3A (Homo sapiens), P31941 | recombinant A3A, FAM/TAMRA ssDNA deamination fluorescence | inhibition, % at 20 µM | 0.41% of 330,000 active | AID 493011, 2011;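 active = at least 40% inhibition at 20 µM here, with at most 30% in a related deaminase screen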;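 note: plate controls were A3A with DMSO for no effect and wells lacking A3A enzyme for full effect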
* hit, by the source's call; · = not tested or not shown. Most compounds without a hit are left out; they make up all but 5.2% or so of the library.

SMILES | CendR NRP1 mod | CR mimetic SO | A3G deaminase | ALR inh | PfM18AAP inh | APOBEC3A inh
Cc1ccc(NC(=S)NCCc2ccccc2)nc1 | -5 | 106 | -8 | 10 | 29* | -2
COc1cccc(N2CCN(C(=O)CCSCc3ccccc3F)CC2)c1 | -3 | 93 | -2 | 97* | 2 | -3
COC(=O)c1cn(C(=O)c2ccc(Br)o2)c2ccccc12 | 25* | 128 | -2 | 3 | 2 | -3
CC(/C=N/Nc1nnc(C)c(=O)[nH]1)=C\c1ccccc1 | 24* | 101 | 1 | · | 4 | 0
NS(=O)(=O)c1ccc(NNC(=O)c2ccc(Br)o2)c([N+](=O)[O-])c1 | -6 | 102 | 6 | 86* | · | 3
O=C1CC(Nc2ccc(N3CCOCC3)cc2)C(=O)N1c1ccccc1F (stereo not drawn) | -3 | 93 | -9 | 99* | 8 | -6
CC1Cc2nc(SCC(=O)Nc3nc4ccccc4s3)n(C)c(=O)c2S1 (stereo not drawn) | 6 | 86 | -10 | 99* | -8 | -5
CCOC(=O)c1sc(NC(=O)CSc2nc(-c3ccco3)cc(C(F)(F)F)n2)c(C(=O)OC)c1C | 4 | 106 | -1 | -5 | -8 | -2
COc1ccccc1Oc1ccc(S(=O)(=O)N2CCOCC2)cc1S(=O)(=O)N1CCOCC1 | 27* | 95 | -1 | · | 0 | -3
O=C(CSCc1ccc(Cl)cc1)Nc1ccc(O)cc1C(=O)O | 10 | 90 | -3 | 96* | 4 | -5
CCN1C(=O)/C(=C/N(C)C)c2ccccc21 | 2 | 113 | 1 | 99* | 1 | 0
Cc1ccc(-n2ccnc(SCC(=O)NC3CCCC3)c2=O)cc1F | -13 | 106 | 0 | 94* | · | 0
CNc1ccccc1NC(=O)CCn1c(=S)oc2ccccc21 | 3 | 102 | -5 | · | 6 | -1
O=C(NCCNC(=O)c1ccc(Cl)cc1Cl)c1ccccn1 | 16 | 92 | -4 | 5 | -3 | -2
CN(C)Cc1ccccc1C(O)(c1ccccc1)c1ccccc1 | -4 | 105 | -7 | -1 | -6 | -3
COC1=C(Br)C(=O)c2ncccc2C1=O | 36* | · | · | · | · | ·
O=C(Nc1ccccc1Cl)N1CCN(Cc2ccc3c(c2)OCO3)CC1 | 0 | 101 | 1 | -1 | -13 | 7
Cc1oc(-c2ccccc2)nc1C(=O)OCC(=O)NCc1ccc(Cl)cc1 | -8 | 136 | -5 | -1 | · | -2
COc1cccc(Oc2cn[nH]c2-c2ccc(OC)cc2O)c1 | 2 | 118 | -2 | 22 | 13 | -3
CCOc1cc(/C=C(/C#N)c2nc3ccccc3[nH]2)ccc1Oc1ccc([N+](=O)[O-])cn1 | -21 | 119 | -1 | -2 | 2 | 0
O=C(Nc1ccc(Cl)c([N+](=O)[O-])c1)c1cnccn1 | -4 | 100 | 0 | · | 2 | 5
COCCCN1C(=O)C(=O)/C(=C(/O)c2ccc(C)cc2)C1c1ccccc1 (stereo not drawn) | 12 | 114 | 1 | -14 | -1 | -1
S=c1[nH]nc(COc2ccccc2)n1/N=C/C=C/c1ccco1 | -16 | 90 | 64 | 97* | 25 | 54
COc1ccc(N2CCN(c3ccc(C(=O)O)cc3[N+](=O)[O-])CC2)cc1 | 4 | 89 | -6 | 79* | 1 | -1
Cc1ccc(/C=C/C(=O)c2ccc(O)cc2)cc1 | -43 | 85 | -2 | 11 | 4 | -5
SMILES | CendR NRP1 mod | CR mimetic SO | A3G deaminase | ALR inh | PfM18AAP inh | APOBEC3A inh
Cc1oc(-c2ccc(Cl)cc2)nc1CS(=O)CC(=O)NCc1ccccc1 (stereo not drawn) | -6 | 163 | -6 | 99* | 6 | -4
O=C(/C=C/c1ccccc1Cl)c1cccnc1 | -11 | 87 | 2 | 15 | 28* | 0
Cc1cc(N2C(=O)C(O)=C(C(=O)c3ccc(C)o3)C2c2ccc([N+](=O)[O-])cc2)no1 (stereo not drawn) | 10 | 125 | -5 | 97* | 10 | -5
CCCN1C=CC(=CC=C(C#N)C#N)C=C1 | -234 | 106 | -6 | 99* | 3 | -1
CC1Cc2nc(SCC(=O)N3CCOCC3)n(C)c(=O)c2S1 (stereo not drawn) | 14 | 118 | -3 | 25 | -2 | -4
Cc1[nH]c(=O)c(C#N)c(C)c1Cl | 26* | 112 | 7 | -5 | 2 | -1
O=C1NN(c2ccccc2)C(=O)/C1=C/c1ccc(Sc2ccc(Cl)cc2)o1 | -2 | 121 | -2 | 10 | -6 | 2
Cc1ccc2nc(N/C(=N/S(=O)(=O)c3ccc(F)cc3F)c3ccccc3)sc2c1 | 10 | 94 | -6 | 66 | -5 | 0
Cc1ccc(N2CCN(S(=O)(=O)c3ccc4c(c3)NC(=O)C(C)C(=O)N4)CC2C)cc1 (stereo not drawn) | -16 | 91 | -7 | 97* | -4 | -2
CCOC(=O)[C@]12CCCC=C1N(Cc1ccco1)C(=O)[C@H](CC(=O)N1CCSCC1)C2 | 20* | · | · | · | · | ·
COc1cccc(C2C(C(=O)c3cc4ccccc4o3)=C(O)C(=O)N2c2cc(C)on2)c1 (stereo not drawn) | 0 | 129 | 1 | 98* | 15 | -2
O=NN(CCF)C(=O)NC1CCS(=O)(=O)CC1 | 5 | · | · | · | · | ·
O=C1c2cc(Cl)ccc2OC2(CCNCC2)C12CC(c1ccccc1)=NO2 (stereo not drawn) | -2 | 96 | 3 | · | · | 1
Cc1cc(C)cc(OCC(=O)N2N=C(c3cccnc3)CC2(O)C(F)(F)F)c1 (stereo not drawn) | -2 | 98 | -4 | · | 11 | -2
CCc1ccc(-c2nc(CS(=O)CC(=O)NCc3ccc4c(c3)OCO4)c(C)o2)cc1 (stereo not drawn) | -5 | 109 | -2 | 99* | 11 | -4
CC1(C)CN(c2ccccc2)N(C(=O)c2ccc(C#N)cc2)C1=O | 5 | 99 | -4 | 85* | -2 | -2
COc1ccc(N2CCN(C(c3cccs3)C(C)NS(C)(=O)=O)CC2)cc1 (stereo not drawn) | 3 | 83 | 2 | 99* | 2 | -4
O=C(NCCS(=O)(=O)NCc1ccccc1Cl)c1ccc2c(c1)OCO2 | 6 | 105 | -1 | -2 | · | -1
COC(=O)c1ccc(NC(=O)CSc2nc3cccnc3n2C)cc1 | -14 | 103 | -5 | -28 | 7 | -3
Cc1ccc(OCC(=O)c2c(N)n(C)c(=O)n(C)c2=O)c([N+](=O)[O-])n1 | 21* | 100 | 44 | · | · | 47
CCCCc1ccc(NC(=O)c2ccc(NS(C)(=O)=O)cc2)cc1 | 0 | 100 | -4 | -8 | -15 | -2
Cc1ccc(N/C=C2\CCCCC2=O)nc1 | -4 | 99 | -2 | -4 | 3 | -6

Screens: PubChem BioAssay, several laboratories
